From PubChem BioAssay come the findings set out here.

The source made the active and inactive calls. Unless noted, the rule behind the calls is not given here.

The test system of assay [1] is XIP peptide (Xip251-270) binding. Description: small-molecule binders of XIP peptide, primary screen, biochemical, small-molecule microarray, fluorescence 635/667 nm, 0.1 µg/mL protein (AID 1182). As to conditions: fluorescent protein binding, 635 nm, higher = more signal, called active from +8 up or from −8 down.
For assay [2], the system named is XIP peptide (Xip251-270). As to the kind of experiment: small-molecule binders of XIP peptide, primary screen, biochemical, small-molecule microarray, fluorescence 635/667 nm, 0.5 µg/mL protein (AID 1183). The settings on record: small-molecule microarray binding, fluorescence 635 nm; higher = more signal.
Assay [3] is described as follows: Plasmodium falciparum growth inhibition, primary screen, strain 3D7, DAPI fluorescence, 100 nL (AID 1184).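 Note: parasites grown inside human red blood cells in medium with human serum.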 The settings on record: P. falciparum 3D7 growth, 3 d, higher = more signal.
The target in assay [4] is Homeobox protein Hox-A13 (Mus musculus) (UniProt Q62424). Description: inhibitors of HoxA13-DNA binding, primary screen, biochemical, fluorescence polarization, labeled oligonucleotide (AID 1185). The settings on record: 15 min, higher = more signal, called active from +8 up or from −8 down.
Sequence of Homeobox protein Hox-A13 (Mus musculus) (Q62424 whole entry, looked up): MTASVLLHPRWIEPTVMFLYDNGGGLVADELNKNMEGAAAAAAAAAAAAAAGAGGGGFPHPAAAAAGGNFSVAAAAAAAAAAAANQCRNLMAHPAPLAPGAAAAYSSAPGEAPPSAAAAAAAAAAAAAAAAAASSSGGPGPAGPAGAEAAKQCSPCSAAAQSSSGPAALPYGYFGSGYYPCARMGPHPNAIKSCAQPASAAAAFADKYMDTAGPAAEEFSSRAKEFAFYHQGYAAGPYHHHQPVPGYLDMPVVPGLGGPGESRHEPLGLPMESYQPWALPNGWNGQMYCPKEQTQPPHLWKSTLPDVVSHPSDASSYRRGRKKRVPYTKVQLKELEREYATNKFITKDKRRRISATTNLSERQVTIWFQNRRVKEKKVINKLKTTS
A short description of assay [5]: inhibitors of hydroxyurea-induced Chk1 phosphorylation, primary screen, imaging, HeLa, phospho-Chk1 antibody, percent positive cells (AID 1186). The settings on record: hydroxyurea-induced phospho-Chk1 immunofluorescence imaging, higher = more signal.
Assay [6] can be described thus: inhibitors of hydroxyurea-induced Chk1 phosphorylation, primary screen, imaging, HeLa, phospho-Chk1 nuclear intensity (AID 1187). The settings on record: hydroxyurea-induced phospho-Chk1 immunofluorescence imaging, higher = more signal.

For the compound `[N-]=[N+]=NCc1ccccc1[C@@H]1OC(c2ccc(OCCCO)cc2)=N[C@]1(Cc1ccccc1)C(=O)NCCN1CCOCC1`, the composite z-score is -0.256 (inactive) in assay [1] and 0.77 in assay [2]. Moreover, the z-score in assay [3] was -2.2; in assay [4], -1.66 (inactive); in assay [5], -0.294 (inactive); in assay [6], -0.108 (inactive).
`[N-]=[N+]=NCc1ccccc1[C@@H]1OC(c2ccc(OCCCO)cc2)=N[C@]1(Cc1ccccc1N=[N+]=[N-])C(=O)NCCN1CCOCC1`: the composite z-score is 0.24 (inactive) in assay [1] and 0.878 in assay [2]. In addition, the z-score in assay [3] was -2.45; in assay [4] it was -4.64 (inactive); in assay [5], -0.276 (inactive); in assay [6] it was -0.22 (inactive).
With `COc1ccc(C(O)C2C=CC3C(=O)N(c4ccccc4)C(=O)C3N2Nc2ccc(C(C)C)cc2)c2ccccc12` (configuration not stated), the figures for the composite z-score in assay [1] and in assay [2] were 0.886 (inactive) and 0.802, respectively. The z-score in assay [3] was -0.247; in assay [4], -0.93 (inactive); in assay [5], 0.417 (inactive); in assay [6], 0.0807 (inactive).
For the compound `C=CCC(OC(C)=O)[C@@H]1[C@@H](N(Cc2ccc(-c3cccc(C(F)(F)F)c3)o2)C(=O)Cc2ccc(OC)cc2)c2cc(OCCCO)ccc2N1C(=O)Cc1ccc2ccccc2c1` (some centres not stated), the figures for the composite z-score in assay [1] and in assay [2] were 0.0389 (inactive) and 0.625, respectively. Further, the z-score is -2.17 in assay [3], -1.9 (inactive) in assay [4], 0.162 (inactive) in assay [5] and 0.375 (inactive) in assay [6].
For the compound `COCCOC(=O)N1C(=O)[C@@]2(c3cc(C#CCNC(N)=O)ccc31)[C@H](c1ccc(OCCO)cc1)N1[C@H](c3ccccc3)[C@H](c3ccccc3)OC(=O)[C@H]1[C@@H]2C(=O)NC[C@H](O)c1ccccc1`, the values for the composite z-score in assay [1] and in assay [2] were 0.586 (inactive) and 0.644, respectively. For the same compound, the z-score was -0.599 in assay [3], -1.94 (inactive) in assay [4], -0.3 (inactive) in assay [5] and -0.102 (inactive) in assay [6].
As to `CC(C)CNC(=O)[C@@]1(C)c2ccccc2C(=O)N(Cc2cc(C(F)(F)F)cc(C(F)(F)F)c2)[C@H]1c1ccc(CO)cc1`, the composite z-score was -0.337 (inactive) in assay [1] and 0.145 in assay [2]. Moreover, the z-score was -0.607 in assay [3], -2.63 (inactive) in assay [4], 0.0613 (inactive) in assay [5] and 0.447 (inactive) in assay [6].
Turning to `CO[C@H]1O[C@H](CO)[C@@H](OC(=O)Nc2cccc(F)c2)[C@H](OC(=O)Nc2ccccc2-c2ccccc2)[C@H]1OC(=O)Nc1ccccc1-c1ccccc1`, the composite z-score was 0.184 (inactive) in assay [1] and 0.857 in assay [2]. In addition, the z-score in assay [3] was -1.7; in assay [4], -4.36 (inactive); in assay [5], -0.788 (inactive); in assay [6] it was -1.36 (inactive).
As to `COc1ccc(C(O)C2C=CC3C(=O)N(c4ccccc4)C(=O)C3N2Nc2ccccc2F)cc1` (configuration not stated), the composite z-score in assay [1] is 1.11 (inactive); in assay [2], 0.857. Also, the z-score in assay [3] is 0.571; in assay [4], -3.05 (inactive); in assay [5] it was -0.296 (inactive); in assay [6], -0.741 (inactive).
Turning to `CCOC(=O)C1=CC[C@@H](c2ccccc2)N(S(=O)(=O)c2ccc(C)cc2)[C@H]1c1cccc(OC)c1`, the composite z-score in assay [1] is -0.285 (inactive); in assay [2] it was 0.291. The z-score in assay [3] was -2.14; in assay [4], 0.892 (inactive); in assay [5], 0.238 (inactive); in assay [6] it was -0.67 (inactive).
In the case of `CCC(CC)C(O)C1C=CC2C(=O)N(c3ccccc3)C(=O)C2N1Nc1ccc([N+](=O)[O-])cc1` (configuration not stated), the figures for the composite z-score in assay [1] and in assay [2] were 0.39 (inactive) and 0.493, respectively. The z-score in assay [3] was 1.38; in assay [4], -3.49 (inactive); in assay [5], -0.37 (inactive); in assay [6], -1.56 (inactive).
Regarding `CCOC(=O)C1=CC[C@@H](c2ccccc2)N(S(=O)(=O)c2ccc(C)cc2)[C@H]1C=Cc1ccccc1`, the composite z-score in assay [1] is 0.0537 (inactive); in assay [2] it was 0.749. For the same compound, the z-score in assay [3] was -2.01; in assay [4], 1.66 (inactive); in assay [5] it was -0.511 (inactive); in assay [6], -0.645 (inactive).
`C=C(/C(=C/C[C@@H](OC(C)=O)c1ccc(CO)o1)c1cc(C(=O)OC)ccc1OC)C(C)C`: the composite z-score in assay [1] is 0.698 (inactive); in assay [2], 0.135. For the same compound, the z-score in assay [3] is -0.485; in assay [4], -4.95 (inactive); in assay [5], 0.623 (inactive); in assay [6] it was 0.273 (inactive).
For `COCC1C2CC[C@H]3C(OCc4ccc(OC)cc4)OC[C@]4(C)[C@H]3C2=C(CN4C(=O)OC(C)(C)C)[C@H](C)C1COC` (some centres not stated), the composite z-score in assay [1] is -0.272 (inactive); in assay [2], 0.682. Moreover, the z-score was -0.821 in assay [3], -4.09 (inactive) in assay [4], -0.615 (inactive) in assay [5] and -0.719 (inactive) in assay [6].
For `COc1cc(NN2C(C(O)c3cc(OC)c(OC)c(OC)c3)C=CC3C(=O)N(c4ccccc4)C(=O)C32)cc(OC)c1OC` (configuration not stated), the composite z-score in assay [1] was 0.692 (inactive); in assay [2], 0.552. The z-score is -0.732 in assay [3], -4.86 (inactive) in assay [4], 1.06 (inactive) in assay [5] and 0.889 (inactive) in assay [6].
As to `O=c1cccc(-c2ccco2)o1`, the composite z-score in assay [1] is -0.103 (inactive); in assay [2], 0.337. The z-score in assay [3] was 2.05; in assay [4], -1.92 (inactive); in assay [5] it was 0.0593 (inactive); in assay [6], -0.106 (inactive).
In the case of `O=C1C2C=CC(C(O)c3ccco3)N(Nc3ccccc3)C2C(=O)N1c1ccccc1` (configuration not stated), the composite z-score is 1.11 (inactive) in assay [1] and 0.8 in assay [2]. Also, the z-score in assay [3] is 0.125; in assay [4] it was -2.27 (inactive); in assay [5], 0.209 (inactive); in assay [6], -0.0253 (inactive).
Turning to `COc1cc2c(cc1O)C(c1ccc(CN3CCCC3)cc1)N(C)CC2` (configuration not stated), the composite z-score in assay [1] is -0.389 (inactive); in assay [2] it was -0.819. Besides, the z-score is -1.58 in assay [3], -2.85 (inactive) in assay [4], 0.227 (inactive) in assay [5] and 0.129 (inactive) in assay [6].
